From PubChem BioAssay
Hits are enriched below; roughly 1.2% of the tested compounds scored in any of these assays.
RGS8-Gao reg: modulates binding of RGS8 to human Galphao. P09471. multiplexed bead flow cytometry; actives lie on both sides. response (percent of control binding), % at 10 µM. 220,000 tested, 0.34% active; in the data active = response below about 60% or above about 140%; inactive = in between;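 also: Galphao activated as the GDP aluminium fluoride complex binding bead-coupled RGS8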
Target sequence (P09471 whole entry, looked up): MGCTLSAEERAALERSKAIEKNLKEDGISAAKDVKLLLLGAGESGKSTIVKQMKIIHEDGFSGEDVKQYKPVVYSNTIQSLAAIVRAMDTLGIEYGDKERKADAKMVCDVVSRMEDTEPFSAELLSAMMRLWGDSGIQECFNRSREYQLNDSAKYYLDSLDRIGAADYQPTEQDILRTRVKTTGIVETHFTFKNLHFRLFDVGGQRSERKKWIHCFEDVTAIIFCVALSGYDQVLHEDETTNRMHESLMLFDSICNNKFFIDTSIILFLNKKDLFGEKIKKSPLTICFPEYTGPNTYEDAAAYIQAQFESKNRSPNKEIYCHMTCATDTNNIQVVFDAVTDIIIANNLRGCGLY
RGS7-Gao reg: human RGS7-Galphao interaction regulation. Multiplexed bead flow cytometry, RGS7-Galphao binding; actives lie on both sides. 220,000 tested, 0.35% active. P09471. AID 1439. binding response (% of control), % at 10 µM; in the data active = binding response below about 49% or above about 150%; inconclusive = no clear call, values can overlap the other calls; inactive = in between;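 also: fluorescent Galphao held in activated GDP-AlF4 state binding bead-coupled RGS7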
GSH fluor: compound fluoresces at 488/530 nm on GSH beads; GSH beads flow cytometry, compound fluorescence 488/530 nm; hits give high values; fluorescence (KMESF) at 10 µM; 190,000 tested, 0.25% active; AID 1776; in the data active = fluorescence above about 89;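 also: glutathione beads carrying GST-tagged Bcl family fusion proteins plus one bare bead set; values are compound well signal with DMSO vehicle wells as background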
Avidin fluor: compound fluoresces at 488/530 nm on avidin beads | compound fluorescence 488/530 nm, flow cytometry; hits give high values | fluorescence (KMESF) at 10 µM | 220,000 tested, 0.38% active; in the data active = fluorescence above about 47
RGS4-Gao reg: human RGS4-Galphao interaction regulation; binding response (% of control), % at 10 µM; Multiplexed bead flow cytometry, RGS4-Galphao binding; actives lie on both sides; 220,000 tested, 0.33% active; P09471; AID 1415; in the data active = binding response below about 49% or above about 150%; inactive = in between;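 also: fluorescent Galphao activated with aluminum fluoride binding bead-coupled RGS4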
RGS16-Gao HTS: regulators of human RGS16-Galphao interaction; O15492+P09471; bead-based flow cytometry RGS16-Galphao binding, fluorescence; actives lie on both sides; binding response (% of control), % at 10 µM; 220,000 tested, 0.38% active; call rule not given here;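 also: Galphao activated by GDP with aluminum fluoride before binding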
* hit, by the source's call; [ ] = remark or other dose.

Screening CCOC(=O)c1[nH]c(C)c(C(=O)Nc2ccc(C)c(Cl)c2)c1C returned RGS8-Gao reg 102.0, RGS7-Gao reg 109.7, GSH fluor 25, Avidin fluor 62*, RGS4-Gao reg 100.2 and RGS16-Gao HTS 100.6.
`O=C(Nc1cccnc1)c1c(O)c2cccc3c2n(c1=O)CC3` gave RGS8-Gao reg 119.6, RGS7-Gao reg 133.8, GSH fluor 231*, Avidin fluor 9, RGS4-Gao reg 170.9*[activator] and RGS16-Gao HTS 125.1.
`Cc1nc2ccccc2c(=O)n1NC(=O)c1ccccc1[N+](=O)[O-]` gave RGS8-Gao reg 103.5, RGS7-Gao reg 114.1, GSH fluor 22, Avidin fluor 49*, RGS4-Gao reg 102.1 and RGS16-Gao HTS 106.3.
For COc1ccc(CNC(=O)CN(CC2CCCO2)C(=O)CNS(=O)(=O)c2ccc(C)cc2)cc1 (configuration not stated) the results were RGS8-Gao reg 99.2, RGS7-Gao reg 99.3, GSH fluor 13, Avidin fluor 15, RGS4-Gao reg 94.7 and RGS16-Gao HTS 103.0.
O=C(OCCCCN1C(=O)c2ccccc2C1=O)c1ccc(S(=O)(=O)N2CCCC2)cc1 was read as RGS8-Gao reg 101.3, RGS7-Gao reg 104.1, GSH fluor 266*, Avidin fluor 7, RGS4-Gao reg 101.7 and RGS16-Gao HTS 100.8.
COc1ccc(/C=N/n2c(C)cc(C)c(C(N)=O)c2=O)cc1 was read as RGS8-Gao reg 95.2, RGS7-Gao reg 91.8, GSH fluor 255*, Avidin fluor 7, RGS4-Gao reg 93.3 and RGS16-Gao HTS 98.8.
For O=C(O)c1cc(NCc2ccccc2C(F)(F)F)ccc1N1CCOCC1 the results were RGS8-Gao reg 96.2, RGS7-Gao reg 111.8, GSH fluor 21, Avidin fluor 52*, RGS4-Gao reg 97.9 and RGS16-Gao HTS 89.2.
Screening CCOC(=O)Cc1csc(NC(=O)NC2(C(F)(F)F)Oc3cc(Cl)c(Cl)cc3O2)n1 returned RGS8-Gao reg 98.0, RGS7-Gao reg 97.1, GSH fluor 35, Avidin fluor 12, RGS4-Gao reg 96.9 and RGS16-Gao HTS 97.0.
Screening Cc1cc(C(C)(C)C)nc2[nH]n(-c3ccccc3)c(=O)c12 returned RGS8-Gao reg 101.8, RGS7-Gao reg 103.2, GSH fluor 35, Avidin fluor 15, RGS4-Gao reg 101.0 and RGS16-Gao HTS 106.6.
`CCSc1nnc(NC(=O)c2ccc(C)o2)s1` gave RGS8-Gao reg 104.6, RGS7-Gao reg 105.1, GSH fluor 17, Avidin fluor 48*, RGS4-Gao reg 102.9 and RGS16-Gao HTS 104.9.
For CC[n+]1c(/C=C2\C=C(C)CC(C)(C)C2)sc2ccccc21 the results were RGS8-Gao reg 94.3, RGS7-Gao reg 105.1, GSH fluor 29, Avidin fluor 11, RGS4-Gao reg 98.5 and RGS16-Gao HTS 91.4.
O/N=C/c1ccc(OCc2ccccc2)c(Cl)c1 was read as RGS8-Gao reg 81.7, RGS7-Gao reg 91.6, GSH fluor 12, Avidin fluor 7, RGS4-Gao reg 88.3 and RGS16-Gao HTS 50.5.
CC(C)(C)c1ccc(-c2nc(O)c(CC(=O)O)s2)cc1 was read as RGS8-Gao reg 101.4, RGS7-Gao reg inconclusive, Avidin fluor 5, RGS4-Gao reg 100.6 and RGS16-Gao HTS 100.1.
`CCCCCCc1cc2cc(-c3nnc(-c4cc(OC)c(OC)c(OC)c4)o3)c(=O)oc2cc1O` gave RGS8-Gao reg 98.2, RGS7-Gao reg 99.0, GSH fluor 113*, Avidin fluor 7, RGS4-Gao reg 99.7 and RGS16-Gao HTS 97.8.
`Fc1ccc(N2CCN(c3ccc4c(C(F)(F)F)cc(C(F)(F)F)nc4n3)CC2)cc1` gave RGS8-Gao reg 100.3, RGS7-Gao reg 133.1, GSH fluor 15, Avidin fluor 92*, RGS4-Gao reg 117.5 and RGS16-Gao HTS 121.1.
Screening O=S(=O)(CC(O)CS(=O)(=O)c1ccc(Cl)cc1)c1ccccc1 (configuration not stated) returned RGS8-Gao reg 99.2, RGS7-Gao reg inconclusive, Avidin fluor 8, RGS4-Gao reg 102.0 and RGS16-Gao HTS 101.4.
Screening Cc1c(C(=O)OC(C)C)sc(NC(=O)C2CCCO2)c1C(=O)OC(C)C (configuration not stated) returned RGS8-Gao reg 96.0, RGS7-Gao reg 94.2, GSH fluor 93*, Avidin fluor 4, RGS4-Gao reg 96.5 and RGS16-Gao HTS 80.6.
